Assay [1] is described as follows: NCI Yeast Anticancer Drug Screen. Data for the rad50 strain (AID 155).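 Also: 0% = growth of vehicle-only cultures of the same strain.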 The note with it: S. cerevisiae rad50 strain growth inhibition, stronger effect = higher value. The method in brief: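 Growth of the mutant yeast was measured after compound exposure and referenced to vehicle-treated cultures.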
The nature of assay [2]: NCI Yeast Anticancer Drug Screen. Data for the mec2-1 strain (AID 157). The settings on record: S. cerevisiae mec2-1 strain, stronger effect = higher value. In a few lines:
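Mutant yeast (mec2-1) grown with compound; growth inhibition relative to vehicle control reported.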

The nature of assay [3]: NCI Yeast Anticancer Drug Screen. Data for the sgs1 mgt1 strain (AID 161).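 Also: 0% = growth of cultures given vehicle only.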 The settings on record: S. cerevisiae sgs1 mgt1 strain, stronger effect = higher value. The method in brief: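 This yeast growth screen uses a strain with defined DNA-repair lesions; compound-treated growth is compared with vehicle-treated growth.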
Assay [4] can be described thus: NCI Yeast Anticancer Drug Screen. Data for the cln2 rad14 strain (AID 165).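 Also: 0% = growth equal to vehicle treated cultures.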 The settings on record: S. cerevisiae cln2 rad14 strain, stronger effect = higher value. In a few lines: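 Readout is yeast growth inhibition versus vehicle-treated controls, using a strain with cln2 and rad14 alterations exposed to compound.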
A short description of assay [5]: NCI Yeast Anticancer Drug Screen. Data for the bub3 strain (AID 167). The settings on record: S. cerevisiae bub3 mutant strain, stronger effect = higher value. The method in brief:
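Whole-cell yeast assay. The mutant strain was incubated with compounds, and growth inhibition was determined by comparison with vehicle-treated cells.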

The nature of assay [6]: NCI Yeast Anticancer Drug Screen. Data for the mlh1 rad18 strain (AID 175). The note with it: S. cerevisiae mlh1 rad18 strain growth inhibition, stronger effect = higher value. The method in brief:
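Genetically defined yeast (DNA repair-deficient) exposed to compounds; growth inhibition determined relative to vehicle.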

Setting [7] is: at 5.0 µM (retest, dose inferred, filed as 0.5).
Setting [8] is: at 50.0 µM (retest, dose inferred, filed as 5.0).

Values joined by “and” are separate entries in the source; they are usually repeats but may differ in a detail not shown here. Equal values may be shown once. Compounds without any hit were thinned out: in the full panel of roughly 79,000, 15% have a hit. Where a structure was tested more than once in an assay, its records may differ in their call. Active and inactive are the calls of the source. Rule as the data show it: active = growth inhibition above about 70%; inactive = the rest.

Take `COC1C(O)C(C)OC(OC2C(Oc3cccc4c(O)c5c(=O)oc6ccc(C)c7c(=O)oc(c34)c5c67)OC(C)C3O[C@H](c4ccccc4)OC32)C1O` (stereo partly specified): the growth inhibition in assay [1] (setting [7]) is 82% (active); in assay [1] (setting [8]), 96% (active); in assay [1] (at 50.0 µM), 86.5% (active); in assay [2] (setting [7]), 70% (active); in assay [2] (setting [8]), 96% (active); in assay [2] (at 50.0 µM), 88.5% (active). For the same compound, the growth inhibition in assay [3] (setting [7]) is 73% (active); in assay [3] (setting [8]), 96% (active); in assay [3] (at 50.0 µM), 91% (active); in assay [4] (setting [7]), 59% (inactive); in assay [4] (setting [8]) it was 96% (active); in assay [4] (at 50.0 µM), 88.3% (active). The growth inhibition in assay [5] (setting [7]) was 74% (active); in assay [5] (setting [8]) it was 95% (active); in assay [5] (at 50.0 µM), 89.6% (active); in assay [6] (setting [7]), 77% (active); in assay [6] (setting [8]) it was 93% (active); in assay [6] (at 50.0 µM), 77.3% (active).
For `CCC(C)[P+](c1ccccc1)(c1ccccc1)c1ccccc1` (stereo unspecified), the growth inhibition in assay [1] (setting [7]) was 2% (inactive); in assay [1] (setting [8]), 36% (inactive); in assay [1] (at 50.0 µM), 62.9% (inactive) and 33.3% (inactive); in assay [2] (setting [7]) it was 18% (inactive); in assay [2] (setting [8]) it was 60% (inactive); in assay [2] (at 50.0 µM) it was 66% (inactive) and 29.6% (inactive). Also, the growth inhibition in assay [3] (setting [7]) was -8% (inactive); in assay [3] (setting [8]) it was 23% (inactive); in assay [3] (at 50.0 µM), 53.9% (inactive) and 19.9% (inactive); in assay [4] (setting [7]) it was -4% (inactive); in assay [4] (setting [8]), 25% (inactive); in assay [4] (at 50.0 µM), 58.1% (inactive) and 36% (inactive). Besides, the growth inhibition in assay [5] (setting [7]) was -3% (inactive); in assay [5] (setting [8]) it was 30% (inactive); in assay [5] (at 50.0 µM) it was 57.8% (inactive) and 36% (inactive); in assay [6] (setting [7]), 21% (inactive); in assay [6] (setting [8]), 54% (inactive); in assay [6] (at 50.0 µM) it was 72.4% (active) and 53.9% (inactive).
For `O=C1C(CN(Cc2ccccc2)Cc2ccccc2)CCCC1CN(Cc1ccccc1)Cc1ccccc1` (stereo unspecified), the growth inhibition in assay [1] (setting [7]) is 4% (inactive); in assay [1] (setting [8]), 17% (inactive); in assay [1] (at 50.0 µM) it was 90.6% (active) and -1.45% (inactive); in assay [2] (setting [7]) it was -3% (inactive); in assay [2] (setting [8]) it was 22% (inactive); in assay [2] (at 50.0 µM), 73% (active) and 25.6% (inactive). Moreover, the growth inhibition in assay [3] (setting [7]) was 4% (inactive); in assay [3] (setting [8]) it was 46% (inactive); in assay [3] (at 50.0 µM), 72.7% (active) and 21.9% (inactive); in assay [4] (setting [7]), -20% (inactive); in assay [4] (setting [8]), 7% (inactive); in assay [4] (at 50.0 µM), 23.6% (inactive) and 67.8% (inactive). In addition, the growth inhibition in assay [5] (setting [7]) is -16% (inactive); in assay [5] (setting [8]), 47% (inactive); in assay [5] (at 50.0 µM) it was 83.2% (active) and 21.4% (inactive); in assay [6] (setting [7]), -3% (inactive); in assay [6] (setting [8]), 58% (inactive); in assay [6] (at 50.0 µM), 80.8% (active) and 14.2% (inactive).
Consider `O=C(CC(=O)CC(O)(c1ccccc1)c1ccccc1)CC(=O)c1ccccc1`, for which the growth inhibition is -4% (inactive) in assay [1] (setting [7]); 95% (active) in assay [1] (setting [8]); 98.4% (active) in assay [1] (at 50.0 µM); -10% (inactive) in assay [2] (setting [7]); 98% (active) in assay [2] (setting [8]); 98% (active) in assay [2] (at 50.0 µM). Further, the growth inhibition in assay [3] (setting [7]) is 0% (inactive); in assay [3] (setting [8]), 98% (active); in assay [3] (at 50.0 µM), 98% (active); in assay [4] (setting [7]), -11% (inactive); in assay [4] (setting [8]) it was 94% (active); in assay [4] (at 50.0 µM) it was 98% (active). Further, the growth inhibition in assay [5] (setting [7]) is -8% (inactive); in assay [5] (setting [8]) it was 96% (active); in assay [5] (at 50.0 µM), 97.2% (active); in assay [6] (setting [7]), 30% (inactive); in assay [6] (setting [8]), 97% (active); in assay [6] (at 50.0 µM), 98% (active).
On to `OCCNc1nc(NCCO)c2nc(-c3ccccc3)c(-c3ccccc3)nc2n1`, for which the growth inhibition was 8% (inactive) and -2% (inactive) in assay [1] (setting [7]); 61% (inactive) and 43% (inactive) in assay [1] (setting [8]); -2.2% (inactive) and 58% (inactive) in assay [1] (at 50.0 µM); -3% (inactive) and 1% (inactive) in assay [2] (setting [7]); 45% (inactive) in assay [2] (setting [8]); -0.45% (inactive) and 43.8% (inactive) in assay [2] (at 50.0 µM). The growth inhibition in assay [3] (setting [7]) was -9% (inactive) and 0% (inactive); in assay [3] (setting [8]), 88% (active) and 51% (inactive); in assay [3] (at 50.0 µM), 0.6% (inactive) and 57.6% (inactive); in assay [4] (setting [7]) it was 6% (inactive) and -2% (inactive); in assay [4] (setting [8]), 37% (inactive) and 32% (inactive); in assay [4] (at 50.0 µM), -7.45% (inactive) and 49.8% (inactive). The growth inhibition in assay [5] (setting [7]) was 6% (inactive) and -1% (inactive); in assay [5] (setting [8]) it was 61% (inactive) and 43% (inactive); in assay [5] (at 50.0 µM) it was -0.8% (inactive) and 41.7% (inactive); in assay [6] (setting [7]), 5% (inactive) and -1% (inactive); in assay [6] (setting [8]) it was 89% (active) and 52% (inactive); in assay [6] (at 50.0 µM), 16.5% (inactive) and 61.2% (inactive).
Consider `CCOC(=O)/C(=C/c1ccc(OC)c(OC)c1)C(=O)c1ccccc1`, for which the growth inhibition was 12% (inactive) in assay [1] (setting [7]); 49% (inactive) in assay [1] (setting [8]); 74.7% (active) in assay [1] (at 50.0 µM); -19% (inactive) in assay [2] (setting [7]); 66% (inactive) in assay [2] (setting [8]); 68% (inactive) in assay [2] (at 50.0 µM). The growth inhibition in assay [3] (setting [7]) was 2% (inactive); in assay [3] (setting [8]), 65% (inactive); in assay [3] (at 50.0 µM), 64.7% (inactive); in assay [4] (setting [7]) it was 27% (inactive); in assay [4] (setting [8]), 71% (active); in assay [4] (at 50.0 µM) it was 72.5% (active). Moreover, the growth inhibition was 27% (inactive) in assay [5] (setting [7]); 92% (active) in assay [5] (setting [8]); 78.4% (active) in assay [5] (at 50.0 µM); -7% (inactive) in assay [6] (setting [7]); 80% (active) in assay [6] (setting [8]); 56.5% (inactive) in assay [6] (at 50.0 µM).
With `O=C1/C(=C/c2ccc(Cl)cc2)Sc2scc(-c3cccc([N+](=O)[O-])c3)[n+]21`, the growth inhibition was 26% (inactive) in assay [1] (setting [7]); 99% (active) in assay [1] (setting [8]); 89.5% (active) in assay [1] (at 50.0 µM); 36% (inactive) in assay [2] (setting [7]); 100% (active) in assay [2] (setting [8]); 90.4% (active) in assay [2] (at 50.0 µM). Further, the growth inhibition was 84% (active) in assay [3] (setting [7]); 99% (active) in assay [3] (setting [8]); 91.9% (active) in assay [3] (at 50.0 µM); 44% (inactive) in assay [4] (setting [7]); 98% (active) in assay [4] (setting [8]); 90.5% (active) in assay [4] (at 50.0 µM). Further, the growth inhibition in assay [5] (setting [7]) is 98% (active); in assay [5] (setting [8]), 99% (active); in assay [5] (at 50.0 µM) it was 89.8% (active); in assay [6] (setting [7]), 35% (inactive); in assay [6] (setting [8]), 100% (active); in assay [6] (at 50.0 µM), 91.8% (active).

The record behind these values is PubChem BioAssay (NCI).
